# Test results reported in PubChem BioAssay AID875 (National Center for Advancing Translational Sciences (NCATS), 2007).
# About 35 (0.05%) of roughly 75,000 compounds were called active. A call without a number means that no potency is given here. Calls come from the whole dose curve; as a rule, active = well fitted inhibition curve with a large enough effect; inconclusive = small, poorly fitted or top-dose-only effect; inactive = no such curve, though single readings can be large or run the other way. The sample as a whole holds a higher share of actives than the screen did.
# Target: Breast cancer type 1 susceptibility protein (Homo sapiens) (UniProt P38398)
# Sequence (P38398 whole entry, looked up): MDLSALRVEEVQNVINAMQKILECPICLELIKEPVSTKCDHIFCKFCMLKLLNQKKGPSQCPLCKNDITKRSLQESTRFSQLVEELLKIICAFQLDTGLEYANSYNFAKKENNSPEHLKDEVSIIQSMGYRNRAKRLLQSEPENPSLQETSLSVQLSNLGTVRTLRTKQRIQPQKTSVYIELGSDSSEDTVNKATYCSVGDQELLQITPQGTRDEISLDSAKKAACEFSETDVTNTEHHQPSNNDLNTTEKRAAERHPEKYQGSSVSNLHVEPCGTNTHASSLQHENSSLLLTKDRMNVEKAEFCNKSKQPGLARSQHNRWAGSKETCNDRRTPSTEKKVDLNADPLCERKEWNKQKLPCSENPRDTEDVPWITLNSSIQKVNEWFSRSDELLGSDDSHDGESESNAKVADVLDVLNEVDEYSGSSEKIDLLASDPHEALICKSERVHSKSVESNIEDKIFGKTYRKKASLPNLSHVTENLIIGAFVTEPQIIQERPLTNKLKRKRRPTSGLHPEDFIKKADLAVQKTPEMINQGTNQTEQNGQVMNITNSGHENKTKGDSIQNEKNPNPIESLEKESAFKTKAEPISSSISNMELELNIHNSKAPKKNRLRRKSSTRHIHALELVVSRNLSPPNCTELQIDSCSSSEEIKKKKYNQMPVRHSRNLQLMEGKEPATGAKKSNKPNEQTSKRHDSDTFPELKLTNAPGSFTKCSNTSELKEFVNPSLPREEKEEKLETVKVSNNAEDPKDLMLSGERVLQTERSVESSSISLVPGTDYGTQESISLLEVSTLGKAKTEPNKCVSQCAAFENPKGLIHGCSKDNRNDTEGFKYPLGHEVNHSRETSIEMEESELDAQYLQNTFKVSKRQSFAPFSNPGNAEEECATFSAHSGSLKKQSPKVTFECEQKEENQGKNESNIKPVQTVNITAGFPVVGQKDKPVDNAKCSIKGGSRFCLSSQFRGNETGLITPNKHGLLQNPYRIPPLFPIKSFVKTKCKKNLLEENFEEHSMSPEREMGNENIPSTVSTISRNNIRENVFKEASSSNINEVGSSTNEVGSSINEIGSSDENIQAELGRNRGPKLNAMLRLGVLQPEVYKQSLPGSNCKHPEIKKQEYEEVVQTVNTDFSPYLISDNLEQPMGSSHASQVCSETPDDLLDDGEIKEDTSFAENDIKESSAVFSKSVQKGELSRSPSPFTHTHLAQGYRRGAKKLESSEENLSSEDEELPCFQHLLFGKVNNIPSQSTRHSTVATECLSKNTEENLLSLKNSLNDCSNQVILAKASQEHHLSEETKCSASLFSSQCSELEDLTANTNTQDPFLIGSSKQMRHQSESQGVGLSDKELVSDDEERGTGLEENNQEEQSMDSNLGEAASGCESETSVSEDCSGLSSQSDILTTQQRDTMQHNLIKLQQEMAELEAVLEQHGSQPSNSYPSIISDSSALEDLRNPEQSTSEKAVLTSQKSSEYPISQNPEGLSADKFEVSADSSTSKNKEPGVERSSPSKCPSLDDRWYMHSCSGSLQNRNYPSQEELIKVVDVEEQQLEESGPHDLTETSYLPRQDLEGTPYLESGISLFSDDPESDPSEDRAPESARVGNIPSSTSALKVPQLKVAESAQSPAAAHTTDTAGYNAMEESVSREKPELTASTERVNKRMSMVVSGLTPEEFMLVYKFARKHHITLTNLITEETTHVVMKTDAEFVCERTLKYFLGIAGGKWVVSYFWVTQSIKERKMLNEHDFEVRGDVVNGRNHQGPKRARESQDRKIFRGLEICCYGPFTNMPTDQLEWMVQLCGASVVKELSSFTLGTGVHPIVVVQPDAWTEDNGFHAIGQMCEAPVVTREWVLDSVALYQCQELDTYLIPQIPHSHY
# Assay: qHTS Assay for Inhibitors of BRCT-Phosphoprotein Interaction (Green Fluorophore)
# Conditions: BRCA1 BRCT-phosphopeptide binding, green fluorescence polarization; series mostly up to 76.9 µM
# Method: NIH Molecular Libraries Screening Centers Network [MLSCN]
# NIH Chemical Genomics Center [NCGC]
# PI Name: Natarajan, Amarnath; University of Texas
# A complex of BRCT (C-terminal portion of BRCA1, MW ~35 kDa, His-tagged) and fluorescently labeled pBACH1 phosphorylated 10 aa peptide fragment of BACH1, a helicase implicated in DNA repair, is incubated with library members. Inhibitors of BRCT-pBACH1 binding are detected by a decrease in the fluorescence polarization (FP) of the fluorophore. In order to minimize the effect of fluorescence artifacts and to increase the overall robustness of the screen, the compound library members were incubated in separate reactions with fluorescein labeled probe-protein complexes. Protein and labeled probes were supplied by Dr. Amarnath Natarajan, Department of Pharmacology and Toxicology, University of Texas Medical Branch Galveston, TX.
# Assay Buffer: 16mM Na2HPO4, 4 mM NaH2PO4, 150 mM NaCl, 1 mM EDTA, 1 mM DTT, 0.02% NaN3, and 0.01% Tween 20 at pH 7.3.
# 100 nM labeled decapeptide/250 nM protein in columns 1, 2, 5 - 48. Titration of unlabeled decapeptide control (from 10 mM, then 1:2 dilution in duplicate) pin-transferred to column 2, rows 1 to 16. Column 1 is neutral.
# Three uL of reagents were dispensed to 1536-well Greiner black solid-bottom plates. Compounds and controls (23 nL) were transferred
# via Kalypsys PinTool. The plates were incubated for 12 min at room temperature, and then read on ViewLux (Perkin-Elmer) High throughput CCD imager using FITC for the fluorescein-labeled decapeptide probe polarization filter sets. During dispense, reagent bottles were kept submerged into 4 deg C water bath and all liquid lines were covered with aluminum foil to minimize probe and protein degradation. All screening operations were performed on a Kalypsys robotic system (Kalypsys, Inc., San Diego, CA) containing one RX-130 and two RX-90 anthropomorphic robotic arms. The timing and order of assay plates passing through the screening system were adjusted such that each compound library plate was assayed against the fluorescein- and rhodamine-labeled assay systems at immediately adjacent time points.
# Potency is the fitted concentration of half-maximal effect.
Compound,"activity change, negative = inhibition",Potency
Nc1ccc2c3c(cccc13)C(=O)NC2=O,–,12.6 µM (active)
CCOC(=O)N1CCN(C(=O)C2CC(c3ccc(F)cc3)=NO2)CC1 (stereo not drawn),inactive,–
Cc1cc(NC(=O)COC(=O)c2ccc(F)c(S(=O)(=O)N3CCOCC3)c2)no1,inactive,–
Cc1ccc2nc(NC3=NCN(CCc4ccccc4)CN3)nc(C)c2c1,inactive,–
O=C1c2ccccc2S(=O)(=O)N1CC(O)Cn1c2ccccc2c2ccccc21 (stereo not drawn),inactive,–
CCc1c(O)nc(SCC(=O)N2CCCCC2)n(-c2ccccc2C)c1=O,inactive,–
COc1ccccc1CNC(=O)C1CCN(S(C)(=O)=O)CC1,inactive,–
O=C(c1c(Cl)nc2sccn12)N1CCCc2ccccc21,inactive,–
COc1cc(-c2nc(S(=O)(=O)c3ccc(Cl)cc3)c(N(C)C)o2)cc(OC)c1OC,inactive,–
CCOc1ccc2[nH]c(=O)c(CN(Cc3nnnn3CCc3ccccc3)CC3CCCO3)cc2c1 (stereo not drawn),inactive,–
CC1(C)Cc2cccc(OCC(=O)Nc3nccs3)c2O1,inactive,–
Cc1nc(C)c(C(=O)Nc2cccc(C)c2C)o1,inactive,–
Cc1ccc(C)c(NC(=O)C2CC(=O)N(C(C)C)C2)c1 (stereo not drawn),inactive,–
Cc1c(S(=O)(=O)O)ccc(N=Nc2c(O)c(C(=O)O)cc3ccccc23)c1Cl,-3.5% [at 15.4 µM] (inactive),–
Cc1cccc2c3c(ccc12)C1=C(C(=O)C3=O)C(C)CO1 (stereo not drawn),inactive,–
Cc1ccc(S(=O)(=O)C(C#N)c2nc3ccccc3nc2N2CCCC2)cc1C (stereo not drawn),inactive,–
C/C(O)=C\c1nc(=O)c2c(C)cc(C)nc2n1-c1ccccc1,inactive,–
N#CCC(=O)NC(=O)NCC1CC1,inactive,–
CC(=O)c1sc2nc(SCC(=O)N3CCCCC3)[nH]c(=O)c2c1C,inactive,–
COC1C[C@@H](O[C@@H]2C(C)C(=O)OC(C)C(C)C(O)C(C)C(=O)[C@@]3(CO3)CC(C)C(OC3OC(C)CC(N(C)C)C3O)C2C)OC(C)[C@@H]1O (stereo partly drawn),-1.55% [at 3.08 µM] (inactive),–
CCC1CCCCN1C(=O)Nc1cccc(NC(=O)N2CCCCC2CC)c1 (stereo not drawn),inactive,–
CCNC(=O)CN(c1ccc(C)cc1)S(=O)(=O)c1ccc(SC)cc1,inactive,–
O=C(c1csnn1)N1CCC[C@@]2(CCN(Cc3nccs3)C2)C1,inactive,–
O=C(COc1ccc(S(=O)(=O)NCCc2ccccc2)cc1)N1CCCC1,inactive,–
CCCCCCCCCc1ccc(OCCOCCOCCOCCOCCOCCOCCOCCOCCO)cc1,inactive,–

Compound,"activity change, negative = inhibition",Potency
COc1ccc(Cl)cc1S(=O)(=O)N1CCN(CC(=O)C(C)(C)C)CC1,inactive,–
COc1ncc2nc(-c3ccc(Cl)cc3)c(=O)n(-c3ccccc3)c2n1,inactive,–
CN(C)CCNC(=O)C(C(=O)c1ccccc1)n1ccccc1=O (stereo not drawn),inactive,–
CO[C@H]1COC(=O)[C@@H](C)NC(=O)C/C=C\[C@@H](C)[C@H](OC)COC(=O)C/C=C\[C@@H]1C,-2.28% [at 15.4 µM] (inactive),–
C=CCSc1nc2c(c(=O)[nH]1)C(C(C)C)C(C#N)=C(N)O2 (stereo not drawn),inactive,–
Cc1ccc(-c2noc(-c3ccccc3C(=O)NCC3CCCO3)n2)cc1 (stereo not drawn),inactive,–
CC(C(=O)Nc1ccccc1-c1ccccc1)N1CCOCC1 (stereo not drawn),inactive,–
O=C(NCC12CC3CC(C1)CC(CNC(=O)N1CCCC1)(C3)C2)N1CCCC1,inactive,–
CC(C)C[C@H](NC(=O)NCCc1ccc(Cl)cc1)C(=O)O,inactive,–
Cc1nnc(NC2=NCCCCC2)o1,inactive,–
CC(=O)OCC(=O)[C@@]1(O)CCC2C3CCC4=CC(=O)CC[C@@]4(C)[C@]3(F)C(O)C[C@]21C (stereo partly drawn),-2.43% [at 3.08 µM] (inactive),–
O=C1OC(C(O)CO)C(O)=C1O (stereo not drawn),-0.826% [at 3.08 µM] (inactive),–
Cn1c(=O)c2c(ncn2CC(=O)N2CCN(c3ccccc3)CC2)n(C)c1=O,inactive,–
COC(=O)[C@@H]1C[C@@]2(O)[C@H](O)[C@H](O)[C@H](O)C[C@H]2N1Cc1ccc(C)s1,inactive,–
Cn1cccc1C(=O)N1CCC[C@@]2(CCN(Cc3nccs3)C2)C1,inactive,–
CC1(C)OC2CC(=O)OC[C@@]23C1CC(=O)[C@]1(C)C3CC[C@@]2(C)C(c3ccoc3)OC(=O)C3O[C@@]321 (stereo partly drawn),inactive,–
Cc1cc2nc3c(=O)[nH]c(=O)nc-3n(C[C@H](O)[C@H](O)[C@H](O)CO)c2cc1C,–,7.94 µM (active)
COC(=O)c1cc(NC(=O)CN2CCC(C(N)=O)(N3CCCCC3)CC2)cc(C(=O)OC)c1,inactive,–
O=c1c2c(nc3n1CCCCC3)sc1c(O)cccc12,inactive,–
O=C(Cn1nc(Cc2cccnc2)c2ccccc2c1=O)NCC1CCCO1 (stereo not drawn),inactive,–
Cc1cc(C)c(S(=O)(=O)NCCCN2CCOCC2)cc1Br,inactive,–
Cn1c(SCC(=O)Nc2cccc(NC(=O)c3cccs3)c2)nnc1-c1ccncc1,inactive,–
CCCn1c(=O)c2[nH]c(C3CCCC3)nc2n(CCC)c1=O,inactive,–
O=P(c1ccc2c(c1)OCCO2)(N1CCOCC1)N1CCOCC1,inactive,–
COc1ccc(-c2nnco2)cc1OC,inactive,–

Compound,"activity change, negative = inhibition",Potency
COCc1[nH]nc2c1C(C1C=CCCC1)C(C#N)=C(N)O2 (stereo not drawn),inactive,–
CCN(CC)C(=O)CSc1nnc(-c2cnccn2)n1-c1ccc(C)cc1,inactive,–
CCOC(=O)C1C(=O)OC2(CCCC2)C1C(=O)OCC (stereo not drawn),inactive,–
Cc1cccc(-c2cc(=O)c3cc(C)ccc3o2)c1,inactive,–
CC(=O)c1ccc(-n2nnnc2SCC(=O)N2CCN(C(=O)c3ccco3)CC2)cc1,inactive,–
OCCCN1c2ccccc2Nc2nnc(-c3ccccc3)cc21,inactive,–
COc1ccc(NC(=O)CSc2nnc(-c3cccs3)n2Cc2ccco2)cc1OC,inactive,–
Cc1cc(NCc2ccco2)n2c(nc3ccccc32)c1C#N,inactive,–
Cc1c(C(=O)CN2CCOCC2)[nH]c2ccccc12,inactive,–
CCc1c(C)nc(N)n2c(SCC(=O)N3CCN(c4ccccc4)CC3)nnc12,inactive,–
CCCCCOC(=O)NCCOC(=O)Nc1ccc(C(=O)OCC)cc1,inactive,–
CSCCC1NC2(C(=O)Nc3ccc(Cl)cc32)[C@@H]2C(=O)N(C3CCCC3)C(=O)[C@H]12 (stereo partly drawn),inactive,–
O=C(Nc1ccccc1N1CCCCC1)c1ccc2nccnc2c1,inactive,–
CCSc1ncnc2c(C#N)c3n(c12)CCCCC3,inactive,–
Cc1cc(C)c(C#N)c(SCS(=O)c2ccc(C(C)(C)C)cc2)n1 (stereo not drawn),inactive,–
O=C(CSc1nnc(-c2cccnc2)n1Cc1ccco1)c1ccc(Cl)c(Cl)c1,inactive,–
CCCN1[C@H](C(=O)OC)C[C@@]2(O)[C@@H](O)[C@@H](O)[C@@H](O)C[C@@H]12,inactive,–
CCCCCn1c(SCCC(C)C)nc2c1c(=O)[nH]c(=O)n2C,inactive,–
CCCC(NC(=O)c1ccccc1)c1nc2ccccc2n1Cc1ccc(C(=O)OC)o1 (stereo not drawn),inactive,–
CC(C)NC(=O)N1CC[C@@]2(CCCN(C(=O)c3cccc(F)c3)C2)C1,inactive,–
O=[n+]1c2c(n([O-])c3cc(Br)ccc31)CCC2,inactive,–
CCOc1ccc(C2C(C(=O)O)c3ccccc3C(=O)N2CCN2CCOCC2)cc1 (stereo not drawn),inactive,–
CN(C)/C=N/c1cc(=O)n(C)c(=O)n1CC1CC1,inactive,–
O=c1[nH]nc(CSCc2ccccc2Cl)[nH]1,inactive,–
FC(F)(F)c1ccc(CN2C[C@@H]3C(c4ccccc4)C4(c5ccccc5)CC3(C4)[C@H]2c2ccccc2)cc1 (stereo partly drawn),inactive,–

Compound,"activity change, negative = inhibition",Potency
c1ccc2c(CNn3cnnc3)cccc2c1,inactive,–
Cc1ccc(C(=O)Nc2ccccc2C(=O)NC2CCCCC2)cc1S(=O)(=O)N1CCOCC1,inactive,–
COc1cc([C@H]2c3cc4c(cc3[C@@H](O[C@@H]3O[C@H]5CO[C@@H](C)O[C@]5(O)C[C@H]3O)[C@@H]3COC(=O)[C@H]23)OCO4)cc(OC)c1O,inactive,–
Cc1csc(-c2nc3ccccc3n2C)n1,inactive,–
CCOC(=O)c1cc2n(c1C)-c1ccccc1C2=O,inactive,–
COCCN(C(=O)CCC(=O)Nc1ccccn1)C(C(=O)NCCC(C)C)c1ccc(OC)cc1 (stereo not drawn),inactive,–
O=C(O)[C@H](CCc1ccccn1)c1ccccc1,0.305% [at 15.4 µM] (inactive),–
CC(=O)O[C@]1(C(C)=O)CC[C@@H]2[C@@H]3C=C(C)C4=CC(=O)CC[C@@]4(C)[C@H]3CC[C@]21C,inactive,–
CC1CCCCC1NC(=O)CSc1nnc(N)s1 (stereo not drawn),inactive,–
Cn1nc(-c2ccc(N3CCOCC3)c(NC(=O)c3ccccc3)c2)c2ccccc2c1=O,inactive,–
CC1=C(C(=O)Nc2ccccc2)C(c2cccs2)C(C#N)=C(SCC#N)N1 (stereo not drawn),inactive,–
COC(=O)Nc1ccc(S(=O)(=O)N(C)CC(F)(F)C(F)F)cc1,inactive,–
Cc1occc1C(=O)Nc1cccc(Cn2cccn2)c1,inactive,–
COC(=O)[C@@H]1C[C@@]2(O)[C@H](O)[C@H](O)[C@H](O)C[C@H]2N1Cc1ccc(C(C)(C)C)cc1,inactive,–
Fc1ccc(-c2ccc(-c3nn4c(-c5ccco5)nnc4s3)o2)cc1,inactive,–
C[C@H](CCC(=O)O)[C@H]1CC[C@@H]2[C@H]3CC[C@H]4C[C@H](O)CC[C@@]4(C)[C@@H]3CC[C@@]21C,-0.353% [at 15.4 µM] (inactive),–
CN1CCCC1CCO[C@@](C)(c1ccccc1)c1ccc(Cl)cc1 (stereo partly drawn),-4.61% [at 3.08 µM] (inactive),–
Cc1ccc(N(C(=O)CC2NC(=O)NC2=O)C2(C(=O)NC3CCCC3)CCCCC2)cc1 (stereo not drawn),inactive,–
Cc1cc(C(=O)Nc2c(C)n(C)n(-c3ccccc3)c2=O)cs1,inactive,–
O=C(CC1NCCNC1=O)Nc1ccc(Oc2ccccc2)cc1 (stereo not drawn),inactive,–
Cc1ccc(C(c2nnnn2CS(=O)(=O)c2ccc(C)cc2)N2CCC(C(N)=O)CC2)cc1 (stereo not drawn),inactive,–
CCOC(=O)C(C)Oc1cccc2c(=O)n(CC(=O)N3CCc4ccccc43)ccc12 (stereo not drawn),inactive,–
CCS(=O)(=O)N(C)[C@@H]1c2cc(C#N)ccc2OC(C)(C)[C@H]1O,inactive,–
